Reference: PubChem BioAssay (NCI)
About 83,000 compounds went through this panel and 20% of them were active in at least one assay; those are over-represented in the sample as a whole.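 Method: cells in 96-well plates; compound added at one concentration; 48 h incubation; percent growth measured; values under 10 scored active.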 A number with no mark means an inactive call. Active and inactive are the calls of the source.

What follows are compounds tested on BT-549 breast (assay: NCI-60 one-dose screen, 48 h (100 = growth as untreated, 0 = no growth, -100 = all killed)). Details: 10 µM unless noted.
Description: Growth inhibition of the BT-549 human tumor cell line is measured as a screen for anti-cancer activity. Cells are grown in 96 well plates and exposed to the test compound for 48 hours. Compounds are tested at a single concentration, which is 10^-5 M for most compounds. The reported endpoint is percent growth (GI% or GIPRCNT), where numbers from 0 - 100% represent growth inhibition, and numbers from -100% - 0 represent cell death. For example, a value of 40 represents 60% growth inhibition. A value of 0 means no net growth occurred over the course of the experiment. A value of -40 indicates 40% of cells at the beginning of the experiment died by the end of the experiment. A value of -100 means all cells are dead at the end of the experiment.
NCI-60 Human Tumor Cell Lines Screen was performed using the standard one-dose NCI protocol, which is described in more detail at https://dtp.cancer.gov/discovery_development/nci-60/default.htm.
Compounds with GIPRCNT values below 10 were considered active. Activity score was based on GIPRCNT using the following formula: […]
Score is 0 for GIPRCNT values of 100 or above, 50 for GIPRCNT values of 0, and 100 for GIPRCNT values of -100.

In order of rising growth:
1. CCn1cc(Cc2cc(C(=O)Nc3cc4cc(OC)c(OC)cc4c(C)n3)ccc2Cl)cn1  17.3%
2. Cc1nc([P+](c2ccccc2)(c2ccccc2)c2ccccc2)c(N2CCCCC2)o1  20%
3. C=C(C)[C@@H]1CC[C@]2(C(=O)Nc3ccccn3)CC[C@]3(C)[C@H](CC[C@@H]4[C@@]5(C)CCCNC(C)(C)[C@@H]5CC[C@]43C)[C@@H]12  25.7%
4. COc1cc(/C=C/C(=O)c2cccc(-n3cc(-c4ccc(Cl)cc4)[nH]c3=O)c2)ccc1O  26.3%
5. COc1cc(C[C@H]2COc3cc(O)cc(O)c3C2=O)ccc1O  27.8%
6. COC12C=C/C(=C(/C(=O)OCc3csc(SC)n3)C(=O)CCCCCCCCC3(OC)C=C/C(=C(/C(=O)OCc4cnc(SC)s4)C(=O)CCCCCCCC1)O3)O2 (stereo not given)  31.7%
7. CC[C@H](Nc1nc(N)nc(C)c1C#N)c1nc2cccc(CN(C)c3ncc(C(=O)NO)cn3)c2c(=O)n1-c1ccccc1  34.6%
8. COc1ccc(C=Nc2c(C(=O)Nc3cccc(Cl)c3C)sc3nc(C)c(C(=O)/C=C/c4ccc(OC)cc4)cc23)cc1  40%
9. CCOC(=O)CC[C@H](NC(=O)c1ccc(N(C)Cc2cnc3nc(N)nc(N)c3n2)c2ccccc12)C(=O)OCC  51.1%
10. COCCn1cc(-c2nc(-c3cn(CCOC)c4ncccc34)cs2)c2cc(F)ccc21  51.7%
11. Cc1ccc(S(=O)(=O)OCC#CCOS(=O)(=O)c2ccc(C)cc2)cc1  54.9%
12. C[C@@H]1NC(=O)[C@H](Cc2ccccc2)N(Cc2cccnc2)C1=O  73.2%
13. N#Cc1c(-c2ccc(Br)cc2)nc2c(N=Nc3ccc(S(N)(=O)=O)cc3)c(N)nn2c1N  73.8%
14. COC(=O)[C@]1(C)CCC[C@]2(C)[C@H]3C[C@@H]4[C@H]5[C@@H]6CC/C(=N\OCC/C(N)=N/O)[C@H]5[C@@]3(CC[C@H]21)CC4(C(C)C)O6  74.9%
15. Fc1cccc(CNc2c3ccccc3nc3ccccc23)c1  77.1%
16. C=C(C)[C@@H]1CC[C@]2(C)[C@H](C=CC3=C4C[C@@](C)(CO)CC[C@]4(C)CC[C@]32C)[C@@]1(C)CCCN  80%
17. CCN(CC)CCCNc1cc(OC)c(OC)c2cccnc12  81.2%
18. Cc1cccc(NC(=O)Cn2cc(CN3CCN(c4ccnc5cc(Cl)ccc45)CC3)nn2)c1  86.2%
19. COc1ccc2c(c1)c(-c1nc(-c3ccc4ccccc4c3)cs1)cn2C  89%
20. COc1ccc(C/C(C)=C(\c2ccc(Cl)cc2)c2ccc(OCCCN(C)C)cc2)cc1  91.3%
21. COc1ccc(/C=N/Nc2c3ccccc3nc3ccccc23)cc1  92.2%
22. Cc1cc(=O)oc2cc(Oc3nc(Br)cn4c(Br)cnc34)ccc12  92.2%
23. CC1(C)CC[C@]23CC[C@]4(C)[C@H](CC[C@@H]5[C@@]6(C)CCNCC(C)(C)[C@@H]6CC[C@]54C)[C@H]2[C@H]1OC3  94.2%
24. O=c1oc2c(cc1-c1ccccc1)c(=O)[nH]c1ccccc12  97.5%
25. COc1ccc(-c2nc(SCC(=O)Nc3nc4ccc(C)cc4s3)[nH]c(=O)c2C#N)cc1OC  97.8%
26. Cc1ccc2c(c1)sc1nc(-c3c[nH]c4ccccc34)c(Nc3ccccc3)n12  98.5%
27. COc1cccc(-c2cn3nc(-c4cn(C)c5ccccc45)sc3n2)c1  102%
28. Cc1ccc(S(=O)(=O)c2nc(-c3ccccc3)oc2SCC(N)=O)cc1  106%
29. COc1ccc(-c2nc3c(c(-c4ccc(Cl)cc4)nn3-c3ccccc3)c(-c3ccccc3)c2C#N)cc1  106%
30. Nc1c(Br)cc2c(c1Br)Cc1cc([N+](=O)[O-])ccc1-2  110%
31. COc1cc(C=C2C(=O)NC(=S)NC2=O)cc(CN2CCCC2)c1O  114%
32. O=C(c1cccc(N2CCOCC2)n1)c1c[nH]c2ccccc12  117%
33. CC1SC(c2ccccc2O)N(NC(=O)CCC(=O)c2nc3ncccc3[nH]2)C1=O (stereo not given)  122%
34. Clc1ccc(Nc2ncc(Cc3cccc(Cl)c3Cl)s2)cc1  129%
35. CCC(C)(C)c1ccc(Nc2ccc(Nc3ccc(C(C)(C)CC)cc3)cc2)cc1  133%

In the case of `Cn1cc(-c2nc3c(F)cc4[nH]ncc4c3c3c2CCCC3)c(C(F)(F)F)n1`, the growth is reported as 4.21% (active).
`C#COc1cccc(Nc2ncnc3cc(NC(=O)[C@H](C)Cl)ccc23)c1` was tested, and the growth was 9.94% [6.25 µM] (active).
In the case of `COc1cc(N2C(=O)[C@H](Cl)C2c2ccc(SC)cc2)cc(OC)c1OC` (stereo not given in full), the growth is reported as -9.33% (active).
`C=C1CC[C@@H]2C(C)(C)[C@H](O)CC[C@@]2(C)[C@@H]1COc1ccc2ccc(=O)oc2c1` was tested, and the growth was 5.68% (active).
For `CCCN(CCSSCCNc1nc(N(C)O)nc(N(C)O)n1)c1nc(N(C)O)nc(N(C)O)n1`, the growth was 7.99% (active).
